Data from the supplement of paper PMC13380429.

Tested on: Vero E6 infected with SARS-CoV-2
Test: inhibition of SARS-CoV-2 cytopathic effect; higher = more antiviral protection, active = above 15
Settings: 48 h

Measured: inhibition of SARS-CoV-2 cytopathic effect

COc1cc(Oc2ccnc3cc(OC)c(OC)cc23)ccc1NC(=O)NC(C)c1nccs1 (stereo not given)
inactive: 1 nM -1.6% | 8.33 nM 0.95% | 100 nM 1.7% | 833.33 nM 0.48% | 10000 nM -1.8%

CC(O)CC(=O)O (stereo not drawn) [beta-hydroxybutyrate]
inactive: 1 nM 7.02% | 8.33 nM 2.5% | 100 nM -2.77% | 833.33 nM -2.16% | 10000 nM -1.85%

Clc1ccc(CO/N=C(\Cn2ccnc2)c2ccc(Cl)cc2Cl)c(Cl)c1 [oxiconazole]
inactive: 1 nM -0.54% | 8.33 nM 0.43% | 100 nM 1.05% | 833.33 nM 0.68% | 10000 nM -1.24%

C[C@@]1(C(=O)O)NCCc2cc(O)c(O)cc21 [salsolinol-1-carboxylic-acid]
inactive: 1 nM 0.05% | 8.33 nM -1.48% | 100 nM -1.16% | 833.33 nM 2.45% | 10000 nM 1.69%

O=c1c(O)c(-c2ccc(O)cc2)oc2cc(O)cc(O)c12 [kaempferol]
inactive: 1 nM -3.6% | 8.33 nM 12% | 100 nM -1.58% | 833.33 nM 1.56% | 10000 nM 11.2%

Nc1nonc1/C(=N/O)Nc1ccc(F)c(Cl)c1
inactive: 1 nM 5.29% | 8.33 nM 3.44% | 100 nM 2.09% | 833.33 nM 0.57% | 10000 nM -2.02%

CC/C=C\C/C=C\C/C=C\C/C=C\C/C=C\C/C=C\CCC(=O)OCC [doconexent-ethyl-ester]
inactive: 1 nM -1.67% | 8.33 nM 0.01% | 100 nM 0.45% | 833.33 nM 0.72% | 10000 nM 0.36%

C[N+]1(C)[C@@H]2C[C@@H](OC(=O)C(O)(c3cccs3)c3cccs3)C[C@H]1[C@@H]1O[C@@H]12 [tiotropium]
inactive: 1 nM 0.89% | 8.33 nM -2.54% | 100 nM -2.45% | 833.33 nM -5.08% | 10000 nM -3.35%

CC12CCC(CC1=O)C2(C)C (stereo not drawn) [camphor-(+)]
inactive: 1 nM 1.23% | 8.33 nM 0.085% | 100 nM -0.16% | 833.33 nM 1.82% | 10000 nM -0.53%

O=c1n(CC2CO2)c(=O)n(CC2CO2)c(=O)n1CC1CO1 (stereo not given) [teroxirone]
inactive: 1 nM -1.74% | 8.33 nM -0.65% | 100 nM 0.11% | 833.33 nM 0.34% | 10000 nM 9.05%

O=C1CCCCCCCCCCCCCCO1 [oxacyclohexadecan-2-one]
inactive: 1 nM -0.21% | 8.33 nM 0.27% | 100 nM 0.06% | 833.33 nM 1.81% | 10000 nM -1.21%

CCCCCCCCCCCCC[N+](C)(C)Cc1ccccc1 [benzalkonium]
inactive: 1 nM -0.66% | 8.33 nM 0.17% | 100 nM -0.42% | 833.33 nM 1.78% | 10000 nM -8.08%

C/C=C/C[C@@H](C)C(=O)[C@H]1C(=O)N[C@@H](C(C)C)C(=O)N(C)CC(=O)N(C)[C@@H](CC(C)C)C(=O)N[C@@H](C(C)C)C(=O)N(C)[C@@H](CC(C)C)C(=O)N[C@@H](C)C(=O)N[C@H](C)C(=O)N(C)[C@@H](CC(C)C)C(=O)N(C)[C@@H](CC(C)C)C(=O)N(C)[C@@H](C(C)C)C(=O)N1C [valspodar]
inactive: 1 nM -5.19% | 8.33 nM -0.88% | 100 nM -1.83% | 833.33 nM 0.22% | 10000 nM 8.33%

CC(Oc1c(Cl)cccc1Cl)C1=NCCN1 (stereo not given) [lofexidine]
inactive: 1 nM 3.3% | 8.33 nM 3.14% | 100 nM 5.17% | 833.33 nM 7.76% | 10000 nM 1.15%

CN1C(=O)C(N2CCCCC2)S/C1=C\C(=O)O (stereo not given) [ozolinone]
inactive: 1 nM -4.09% | 8.33 nM 0.03% | 100 nM 4.18% | 833.33 nM 0.02% | 10000 nM -0.02%

CN(c1ccc(NC(=O)Nc2ccccc2)cc1)S(=O)(=O)c1cnn(-c2ccc(F)cc2)c1
inactive: 1 nM 2.37% | 8.33 nM 2.39% | 100 nM 0.06% | 833.33 nM -1.77% | 10000 nM 0.18%

O=S(=O)(c1ccccc1)c1cnc2c(N3CCNCC3)cccc2c1
inactive: 1 nM -2.8% | 8.33 nM -0.02% | 100 nM -3.01% | 833.33 nM 0.98% | 10000 nM 1.43%

CC[C@]1(O)C[C@@H]2CN(CCc3c([nH]c4ccccc34)[C@@](C(=O)OC)(c3cc4c(cc3OC)N(C)[C@H]3[C@@](O)(C(N)=O)[C@H](O)[C@]5(CC)C=CCN6CC[C@]43[C@@H]65)C2)C1 [vindesine]
inactive: 1 nM 0.4% | 8.33 nM 0.16% | 100 nM -1.63% | 833.33 nM 0.62% | 10000 nM -2.18%

Fc1ccccc1CNCc1ccc(-c2ccnc3[nH]ccc23)cc1
inactive: 1 nM 4.68% | 8.33 nM 2.19% | 100 nM 0.04% | 833.33 nM -1.5% | 10000 nM -7.9%
